Measurements: PMC7862700, “An all-to-all approach to the identification of sequence-specific readers for epigenetic DNA modifications on cytosine”

How the values were obtained:
Assay in all cases: DAPPL (digital affinity profiling via proximity ligation, sequencing); 10 mM Tris-HCl pH 7.5, 50 mM NaCl, 1 mM DTT, 4% glycerol, room temperature, 30 min; GST-TFs on glutathione beads, 16-mer random dsDNA library, 0.1% formaldehyde crosslink after washing; high values mean tight binding
[1] = target: T1, FLI1 (Homo sapiens, UniProt Q01543 1-452); details: protein: recombinant; tags: N-terminal GST; dsDNA, one strand shown
T1 sequence: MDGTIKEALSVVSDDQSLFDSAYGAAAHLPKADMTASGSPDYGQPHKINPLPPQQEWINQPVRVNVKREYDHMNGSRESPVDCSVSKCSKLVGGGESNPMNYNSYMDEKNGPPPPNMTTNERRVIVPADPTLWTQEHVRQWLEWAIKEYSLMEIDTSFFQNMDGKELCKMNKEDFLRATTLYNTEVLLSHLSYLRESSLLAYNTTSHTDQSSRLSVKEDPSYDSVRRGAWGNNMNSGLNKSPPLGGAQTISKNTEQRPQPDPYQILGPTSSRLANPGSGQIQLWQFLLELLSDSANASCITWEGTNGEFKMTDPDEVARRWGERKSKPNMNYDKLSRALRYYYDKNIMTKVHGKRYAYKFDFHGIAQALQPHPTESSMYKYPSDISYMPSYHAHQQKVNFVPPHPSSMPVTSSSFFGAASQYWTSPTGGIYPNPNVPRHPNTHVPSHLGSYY
Summary of the method: (§1)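 Binding signal is defined as a hexamer's read frequency for one factor over its frequency for the tag-only sample. To obtain reads, GST-fused human transcription factors were expressed in yeast, captured on glutathione beads, barcoded with DNA and pooled with that sample. Pools met 200 nmole of a 16-mer random double-stranded DNA library in Tris/NaCl/DTT/glycerol buffer for 30 min at room temperature before washing, 0.1% formaldehyde crosslinking, proximity ligation (BsaI/T4 ligase, 1 h, 37 °C), PCR and Illumina NextSeq500 sequencing.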

[2] = target: T2, ELK1 (Homo sapiens, UniProt P19419 1-428); details: protein: recombinant; tags: N-terminal GST; dsDNA, one strand shown
T2 sequence: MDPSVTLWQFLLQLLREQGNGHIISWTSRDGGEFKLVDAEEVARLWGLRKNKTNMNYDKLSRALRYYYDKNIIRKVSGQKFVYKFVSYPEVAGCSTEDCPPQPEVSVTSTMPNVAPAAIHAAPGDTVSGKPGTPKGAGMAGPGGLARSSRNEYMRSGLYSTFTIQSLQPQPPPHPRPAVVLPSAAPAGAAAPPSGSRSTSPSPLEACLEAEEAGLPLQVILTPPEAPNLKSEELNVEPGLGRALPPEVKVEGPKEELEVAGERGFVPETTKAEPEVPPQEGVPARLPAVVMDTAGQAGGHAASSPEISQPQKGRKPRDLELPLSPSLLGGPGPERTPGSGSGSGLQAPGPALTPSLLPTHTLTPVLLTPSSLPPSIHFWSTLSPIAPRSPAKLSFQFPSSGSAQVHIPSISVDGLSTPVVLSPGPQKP
Summary of the method: as §1

[3] = target: T3, GABPA (Homo sapiens, UniProt Q06546 1-454); details: protein: recombinant; tags: N-terminal GST; dsDNA, one strand shown
T3 sequence: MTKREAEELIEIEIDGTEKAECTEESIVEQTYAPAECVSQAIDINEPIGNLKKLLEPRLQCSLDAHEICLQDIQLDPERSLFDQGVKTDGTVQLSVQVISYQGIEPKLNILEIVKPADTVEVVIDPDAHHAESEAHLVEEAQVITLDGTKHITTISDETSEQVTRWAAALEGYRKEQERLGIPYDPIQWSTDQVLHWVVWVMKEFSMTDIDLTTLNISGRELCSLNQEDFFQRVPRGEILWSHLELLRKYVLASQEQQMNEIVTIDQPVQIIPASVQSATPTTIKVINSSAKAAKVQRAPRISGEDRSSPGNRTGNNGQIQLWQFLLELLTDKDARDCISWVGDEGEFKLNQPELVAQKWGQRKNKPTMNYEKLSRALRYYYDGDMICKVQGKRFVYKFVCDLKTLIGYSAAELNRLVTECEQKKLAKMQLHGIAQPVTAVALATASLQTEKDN
Summary of the method: as §1

[4] = target: T4, ERG (Homo sapiens, UniProt P11308 1-479); details: protein: recombinant; tags: N-terminal GST; dsDNA, one strand shown
T4 sequence: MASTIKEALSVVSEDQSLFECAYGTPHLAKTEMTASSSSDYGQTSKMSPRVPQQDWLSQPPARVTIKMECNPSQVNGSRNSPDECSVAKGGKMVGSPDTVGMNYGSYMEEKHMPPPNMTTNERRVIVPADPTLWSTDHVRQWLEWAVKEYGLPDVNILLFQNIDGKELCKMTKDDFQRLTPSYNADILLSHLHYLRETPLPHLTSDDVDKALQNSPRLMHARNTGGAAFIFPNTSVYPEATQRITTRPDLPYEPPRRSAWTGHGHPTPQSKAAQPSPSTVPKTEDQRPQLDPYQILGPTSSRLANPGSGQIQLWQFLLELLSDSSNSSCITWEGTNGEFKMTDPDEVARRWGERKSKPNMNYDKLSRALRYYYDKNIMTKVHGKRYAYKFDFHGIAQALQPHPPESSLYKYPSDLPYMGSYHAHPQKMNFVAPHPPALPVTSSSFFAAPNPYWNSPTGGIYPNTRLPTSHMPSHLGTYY
Summary of the method: as §1

[5] = target: ELF1 (Homo sapiens, UniProt P32519 1-619); details: protein: recombinant; tags: N-terminal GST; dsDNA, one strand shown
Sequence of ELF1 (P32519 whole entry): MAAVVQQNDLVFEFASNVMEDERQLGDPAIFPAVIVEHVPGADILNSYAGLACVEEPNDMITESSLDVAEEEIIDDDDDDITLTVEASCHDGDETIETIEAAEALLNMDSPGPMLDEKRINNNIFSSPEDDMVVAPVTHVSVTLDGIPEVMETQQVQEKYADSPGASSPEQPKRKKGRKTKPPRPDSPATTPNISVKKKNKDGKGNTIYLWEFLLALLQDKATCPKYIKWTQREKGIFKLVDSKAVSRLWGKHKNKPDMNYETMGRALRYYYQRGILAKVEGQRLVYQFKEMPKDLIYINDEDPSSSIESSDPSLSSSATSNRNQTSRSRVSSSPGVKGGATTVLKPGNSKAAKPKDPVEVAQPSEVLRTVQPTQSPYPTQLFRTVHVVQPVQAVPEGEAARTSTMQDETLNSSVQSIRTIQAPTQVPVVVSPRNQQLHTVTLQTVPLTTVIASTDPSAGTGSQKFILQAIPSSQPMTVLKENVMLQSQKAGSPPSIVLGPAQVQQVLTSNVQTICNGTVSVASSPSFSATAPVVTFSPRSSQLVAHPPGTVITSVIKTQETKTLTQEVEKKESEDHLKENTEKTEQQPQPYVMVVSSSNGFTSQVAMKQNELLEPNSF
Summary of the method: as §1

[6] = target: T5, EHF (Homo sapiens, UniProt Q9NZC4 1-300); details: protein: recombinant; tags: N-terminal GST; dsDNA, one strand shown
T5 sequence: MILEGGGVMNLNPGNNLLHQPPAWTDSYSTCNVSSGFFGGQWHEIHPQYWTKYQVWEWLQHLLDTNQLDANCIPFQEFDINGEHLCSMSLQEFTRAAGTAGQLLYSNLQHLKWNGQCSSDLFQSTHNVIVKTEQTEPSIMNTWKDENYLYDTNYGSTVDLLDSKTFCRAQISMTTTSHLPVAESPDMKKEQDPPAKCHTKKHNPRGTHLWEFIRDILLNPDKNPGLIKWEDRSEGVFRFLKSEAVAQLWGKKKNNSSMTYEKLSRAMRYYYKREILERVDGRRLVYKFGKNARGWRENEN
Summary of the method: as §1

[7] = target: SPI1 (Homo sapiens, UniProt P17947 1-270); details: protein: recombinant; tags: N-terminal GST; dsDNA, one strand shown
Summary of the method: as §1

[8] = target: SPIB (Homo sapiens, UniProt Q01892 1-262); details: protein: recombinant; tags: N-terminal GST; dsDNA, one strand shown
Sequence of SPIB (Q01892 whole entry): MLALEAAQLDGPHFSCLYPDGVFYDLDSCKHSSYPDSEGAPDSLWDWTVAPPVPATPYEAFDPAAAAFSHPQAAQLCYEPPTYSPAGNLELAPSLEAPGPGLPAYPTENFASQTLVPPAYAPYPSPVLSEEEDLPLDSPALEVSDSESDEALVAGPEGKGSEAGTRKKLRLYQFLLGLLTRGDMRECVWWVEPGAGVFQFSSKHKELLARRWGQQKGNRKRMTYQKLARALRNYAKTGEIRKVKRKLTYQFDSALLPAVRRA
Summary of the method: as §1

[9] = target: T6, ELK3 (Homo sapiens, UniProt P41970 1-407); details: protein: recombinant; tags: N-terminal GST; dsDNA, one strand shown
T6 sequence: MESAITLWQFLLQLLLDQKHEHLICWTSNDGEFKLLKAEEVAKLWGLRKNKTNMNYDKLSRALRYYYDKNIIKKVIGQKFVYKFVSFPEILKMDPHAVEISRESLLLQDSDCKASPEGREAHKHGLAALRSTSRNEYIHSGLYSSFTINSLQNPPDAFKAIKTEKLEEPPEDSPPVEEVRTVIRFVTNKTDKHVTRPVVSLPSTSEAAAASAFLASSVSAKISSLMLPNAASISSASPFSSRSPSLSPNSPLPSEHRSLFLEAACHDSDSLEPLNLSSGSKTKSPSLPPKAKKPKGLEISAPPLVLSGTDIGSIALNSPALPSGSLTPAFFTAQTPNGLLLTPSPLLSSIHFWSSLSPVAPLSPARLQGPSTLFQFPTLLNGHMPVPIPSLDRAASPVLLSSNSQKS
Summary of the method: as §1

[10] = target: T7, FEV (Homo sapiens, UniProt Q99581 1-238); details: protein: recombinant; tags: N-terminal GST; dsDNA, one strand shown
T7 sequence: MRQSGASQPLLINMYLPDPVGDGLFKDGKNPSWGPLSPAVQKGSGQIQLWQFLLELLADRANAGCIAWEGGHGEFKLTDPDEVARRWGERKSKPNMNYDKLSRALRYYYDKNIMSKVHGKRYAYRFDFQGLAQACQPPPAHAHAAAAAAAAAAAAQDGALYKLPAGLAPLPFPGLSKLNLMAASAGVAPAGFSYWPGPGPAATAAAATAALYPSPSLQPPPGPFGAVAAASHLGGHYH
Summary of the method: as §1

[11] = target: ETV5 (Homo sapiens, UniProt P41161 1-510); details: protein: recombinant; tags: N-terminal GST; dsDNA, one strand shown
Sequence of ETV5 (P41161 whole entry): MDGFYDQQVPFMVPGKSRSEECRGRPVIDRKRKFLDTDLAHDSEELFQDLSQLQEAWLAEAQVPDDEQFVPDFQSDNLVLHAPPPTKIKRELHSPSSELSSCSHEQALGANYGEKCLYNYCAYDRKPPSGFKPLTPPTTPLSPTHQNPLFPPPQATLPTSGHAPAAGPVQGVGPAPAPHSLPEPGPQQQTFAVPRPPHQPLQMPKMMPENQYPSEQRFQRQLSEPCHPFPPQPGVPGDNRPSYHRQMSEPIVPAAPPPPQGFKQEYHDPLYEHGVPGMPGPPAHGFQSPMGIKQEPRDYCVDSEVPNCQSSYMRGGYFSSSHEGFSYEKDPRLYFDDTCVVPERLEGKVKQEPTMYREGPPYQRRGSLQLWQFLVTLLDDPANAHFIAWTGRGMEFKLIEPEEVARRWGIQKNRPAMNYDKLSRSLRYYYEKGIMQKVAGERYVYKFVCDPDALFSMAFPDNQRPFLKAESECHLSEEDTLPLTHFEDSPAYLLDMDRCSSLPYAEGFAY
Summary of the method: as §1

[12] = target: HSF1 (Homo sapiens, UniProt Q00613 1-529); details: protein: recombinant; tags: N-terminal GST; chain copies: 3; dsDNA, one strand shown
Sequence of HSF1 (Q00613 whole entry): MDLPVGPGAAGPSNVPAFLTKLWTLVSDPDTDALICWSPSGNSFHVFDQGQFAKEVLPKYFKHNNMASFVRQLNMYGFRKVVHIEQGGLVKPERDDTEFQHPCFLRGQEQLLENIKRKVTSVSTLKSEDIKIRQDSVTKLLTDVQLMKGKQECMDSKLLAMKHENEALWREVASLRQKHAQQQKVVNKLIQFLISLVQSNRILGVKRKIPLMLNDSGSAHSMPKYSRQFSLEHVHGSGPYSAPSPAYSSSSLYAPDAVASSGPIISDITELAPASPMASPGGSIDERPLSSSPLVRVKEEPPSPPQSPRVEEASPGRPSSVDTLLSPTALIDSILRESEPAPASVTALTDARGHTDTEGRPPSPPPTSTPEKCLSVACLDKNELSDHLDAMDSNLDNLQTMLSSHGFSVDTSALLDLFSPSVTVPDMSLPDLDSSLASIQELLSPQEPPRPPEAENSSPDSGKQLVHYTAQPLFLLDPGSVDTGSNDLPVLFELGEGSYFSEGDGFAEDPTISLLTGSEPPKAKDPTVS
Summary of the method: as §1

[13] = target: T8, SPIC (Homo sapiens, UniProt Q8N5J4 1-248); details: protein: recombinant; tags: N-terminal GST; dsDNA, one strand shown
T8 sequence: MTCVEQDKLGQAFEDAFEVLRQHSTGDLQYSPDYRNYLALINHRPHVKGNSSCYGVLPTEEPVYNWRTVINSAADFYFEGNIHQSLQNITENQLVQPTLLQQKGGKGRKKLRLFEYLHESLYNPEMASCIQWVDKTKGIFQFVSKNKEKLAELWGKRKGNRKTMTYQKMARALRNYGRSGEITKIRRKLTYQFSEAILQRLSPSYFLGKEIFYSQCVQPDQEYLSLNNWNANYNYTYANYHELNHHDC
Summary of the method: as §1

[14] = target: ELF4 (Homo sapiens, UniProt Q99607 1-663); details: protein: recombinant; tags: N-terminal GST; dsDNA, one strand shown
Sequence of ELF4 (Q99607 whole entry): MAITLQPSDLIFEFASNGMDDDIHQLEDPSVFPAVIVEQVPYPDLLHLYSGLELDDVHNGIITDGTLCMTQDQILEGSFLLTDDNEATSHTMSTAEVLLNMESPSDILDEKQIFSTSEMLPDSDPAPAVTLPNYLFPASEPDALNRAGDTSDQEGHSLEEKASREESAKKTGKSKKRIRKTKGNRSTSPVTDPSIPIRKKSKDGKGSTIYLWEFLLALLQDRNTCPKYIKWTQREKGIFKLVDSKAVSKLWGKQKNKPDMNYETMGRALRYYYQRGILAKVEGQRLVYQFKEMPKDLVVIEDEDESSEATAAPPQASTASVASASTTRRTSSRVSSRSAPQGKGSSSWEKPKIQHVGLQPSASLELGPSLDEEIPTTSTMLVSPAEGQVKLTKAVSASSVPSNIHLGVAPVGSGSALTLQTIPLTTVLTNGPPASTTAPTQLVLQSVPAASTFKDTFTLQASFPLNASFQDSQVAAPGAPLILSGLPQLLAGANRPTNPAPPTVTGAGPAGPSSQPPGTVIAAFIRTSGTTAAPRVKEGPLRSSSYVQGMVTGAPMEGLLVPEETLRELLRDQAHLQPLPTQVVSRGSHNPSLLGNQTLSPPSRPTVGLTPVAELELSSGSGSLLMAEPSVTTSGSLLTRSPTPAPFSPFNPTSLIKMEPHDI
Summary of the method: as §1

[15] = target: T9, ELK4 (Homo sapiens, UniProt P28324-2 1-405); details: protein: recombinant; tags: N-terminal GST; dsDNA, one strand shown
T9 sequence: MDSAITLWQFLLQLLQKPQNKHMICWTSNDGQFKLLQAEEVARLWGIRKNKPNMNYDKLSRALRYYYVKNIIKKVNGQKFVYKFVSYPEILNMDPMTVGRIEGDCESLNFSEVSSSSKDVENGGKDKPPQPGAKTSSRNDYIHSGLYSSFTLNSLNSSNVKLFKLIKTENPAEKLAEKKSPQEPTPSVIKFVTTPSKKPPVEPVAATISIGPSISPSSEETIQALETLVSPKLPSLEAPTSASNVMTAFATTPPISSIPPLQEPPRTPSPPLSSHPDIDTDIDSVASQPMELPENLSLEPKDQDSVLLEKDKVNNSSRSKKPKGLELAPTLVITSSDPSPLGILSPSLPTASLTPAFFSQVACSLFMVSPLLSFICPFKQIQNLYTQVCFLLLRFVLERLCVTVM
Summary of the method: as §1

[16] = target: T10, ETV2 (Homo sapiens, UniProt O00321 1-342); details: protein: recombinant; tags: N-terminal GST; dsDNA, one strand shown
T10 sequence: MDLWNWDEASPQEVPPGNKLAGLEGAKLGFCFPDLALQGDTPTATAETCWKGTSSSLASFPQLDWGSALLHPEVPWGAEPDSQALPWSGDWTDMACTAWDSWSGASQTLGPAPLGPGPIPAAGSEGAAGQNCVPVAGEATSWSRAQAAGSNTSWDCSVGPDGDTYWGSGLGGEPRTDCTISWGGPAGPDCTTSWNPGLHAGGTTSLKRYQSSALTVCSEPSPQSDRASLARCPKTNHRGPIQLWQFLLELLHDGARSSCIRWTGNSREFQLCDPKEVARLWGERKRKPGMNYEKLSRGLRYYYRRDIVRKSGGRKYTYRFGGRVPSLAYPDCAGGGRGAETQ
Summary of the method: as §1

[17] = target: T11, ELF3 (Homo sapiens, UniProt P78545 1-371); details: protein: recombinant; tags: N-terminal GST; dsDNA, one strand shown
T11 sequence: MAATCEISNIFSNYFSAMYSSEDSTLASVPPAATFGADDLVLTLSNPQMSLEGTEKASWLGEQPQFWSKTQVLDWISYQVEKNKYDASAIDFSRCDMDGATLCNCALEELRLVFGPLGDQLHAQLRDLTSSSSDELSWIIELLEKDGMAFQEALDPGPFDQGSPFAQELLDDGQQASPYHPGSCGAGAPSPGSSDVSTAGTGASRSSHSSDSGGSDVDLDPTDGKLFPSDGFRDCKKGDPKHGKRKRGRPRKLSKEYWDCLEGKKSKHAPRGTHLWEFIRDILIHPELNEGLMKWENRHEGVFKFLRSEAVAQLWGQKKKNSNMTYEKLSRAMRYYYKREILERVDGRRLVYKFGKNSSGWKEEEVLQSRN
Summary of the method: as §1

[18] = target: CRX (Homo sapiens, UniProt O43186 1-299); details: protein: recombinant; tags: N-terminal GST; dsDNA, one strand shown
Sequence of CRX (O43186 whole entry): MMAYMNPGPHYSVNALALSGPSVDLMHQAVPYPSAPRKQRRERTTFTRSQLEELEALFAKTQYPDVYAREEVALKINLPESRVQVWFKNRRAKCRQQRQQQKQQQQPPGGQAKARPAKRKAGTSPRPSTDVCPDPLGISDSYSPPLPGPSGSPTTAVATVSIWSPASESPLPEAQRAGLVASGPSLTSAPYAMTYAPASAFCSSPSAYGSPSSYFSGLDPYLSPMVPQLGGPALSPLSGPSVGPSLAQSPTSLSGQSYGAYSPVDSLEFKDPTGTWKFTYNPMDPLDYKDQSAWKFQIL
Summary of the method: as §1

[19] = target: ETV1 (Homo sapiens, UniProt P50549 1-477); details: protein: recombinant; tags: N-terminal GST; dsDNA, one strand shown
Sequence of ETV1 (P50549 whole entry): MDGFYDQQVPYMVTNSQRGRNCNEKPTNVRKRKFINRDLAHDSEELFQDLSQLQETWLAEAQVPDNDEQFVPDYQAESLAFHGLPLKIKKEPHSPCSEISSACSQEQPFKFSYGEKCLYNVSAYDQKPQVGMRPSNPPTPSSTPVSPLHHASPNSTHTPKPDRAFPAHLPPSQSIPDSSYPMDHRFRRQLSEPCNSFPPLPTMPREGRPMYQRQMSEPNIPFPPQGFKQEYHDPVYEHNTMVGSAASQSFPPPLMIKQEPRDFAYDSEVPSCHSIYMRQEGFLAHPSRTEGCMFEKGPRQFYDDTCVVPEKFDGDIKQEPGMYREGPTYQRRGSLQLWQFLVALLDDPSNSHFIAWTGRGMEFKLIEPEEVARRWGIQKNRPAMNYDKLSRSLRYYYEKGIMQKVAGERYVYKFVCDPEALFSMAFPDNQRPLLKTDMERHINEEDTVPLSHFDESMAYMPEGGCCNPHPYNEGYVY
Summary of the method: as §1

With CCGGAT the binding signal [1] was 3.23 fold enrichment (6-mer frequency, TF over GST control), the binding signal [2] was 3.45 fold enrichment (6-mer frequency, TF over GST control) and the binding signal [3] was 2.97 fold enrichment (6-mer frequency, TF over GST control). For the same sequence, the binding signal [4] was 4.05 fold enrichment (6-mer frequency, TF over GST control), the binding signal [5] was 2.97 fold enrichment (6-mer frequency, TF over GST control) and the binding signal [6] was 3.16 fold enrichment (6-mer frequency, TF over GST control). The binding signal [7] was 2.86 fold enrichment (6-mer frequency, TF over GST control), the binding signal [8] was 3.26 fold enrichment (6-mer frequency, TF over GST control) and the binding signal [9] was 3.33 fold enrichment (6-mer frequency, TF over GST control). For the same sequence, the binding signal [10] was 7.2 fold enrichment (6-mer frequency, TF over GST control), the binding signal [11] was 3.55 fold enrichment (6-mer frequency, TF over GST control) and the binding signal [12] was 1.63 fold enrichment (6-mer frequency, TF over GST control). The binding signal [13] was 2.66 fold enrichment (6-mer frequency, TF over GST control), the binding signal [14] was 2.75 fold enrichment (6-mer frequency, TF over GST control) and the binding signal [15] was 2.74 fold enrichment (6-mer frequency, TF over GST control). For the same sequence, the binding signal [16] was 2.89 fold enrichment (6-mer frequency, TF over GST control), the binding signal [17] was 3.19 fold enrichment (6-mer frequency, TF over GST control) and the binding signal [18] was 2.03 fold enrichment (6-mer frequency, TF over GST control). The binding signal [19] was 3.5 fold enrichment (6-mer frequency, TF over GST control).
